High-throughput results as filed in PubChem.
Caspase-7 inhib: blocks human caspase-7 allosterically or competitively | Potency, µM (titrated, usually from 57.5 µM), usual class: inhibitors | AID 889 | 75,000 tested, 0.02% active | P55210 | recombinant caspase-7, Ac-DEVD-AFC fluorescence rate; active = well fitted inhibition curve with a large enough effect in the main read-out, with a control signal flat, not every such curve was filed as active; inconclusive = small, poorly fitted or top-dose-only effect, or a change in a side signal
FLuc inh: blocks Photinus pyralis firefly luciferase activity; purified firefly luciferase, luminescence, 8 min; AID 411; P08659; Potency, µM (series often up to 57.1 µM), hits mostly inhibitors; 72,000 tested, 2.2% active; note: nearly all actives have a fitted effect of over 40% in size
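Titration-based qHTS; buffer 50 mM imidazole pH 7.2, 50 mM KCl, 7 mM MgCl2, 10 uM ATP, 0.01% Tween 20, 0.05% BSA; luciferase/luciferin detector mix added after compound; 8 min, ambient; luminescence.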
Casp1 inh: blocks human caspase-1 allosterically or competitively; Caspase-1 enzyme, Ac-WEHD-AFC fluorogenic rate; Potency, µM (top dose mostly 57.5 µM), hits mostly inhibitors; P29466; 75,000 tested, 0.03% active
p53ts 39C kill: cytotoxicity in p53ts cells at nonpermissive temperature | H1299-p53A138V viability at 39C, ATP luminescence, 24 h | Potency, µM (top dose mostly 46.1 µM), usual class: cytotoxic | 130,000 tested, 1.5% active; note: nearly all actives have a fitted effect of over 55% in size
p53ts 32C tox: cytotoxicity in p53ts cells at permissive temperature | H1299-p53A138V at 32C, ATP luminescence viability, 24 h | Potency, µM (highest dose often 46.1 µM), most hits filed as cytotoxic | 130,000 tested, 0.93% active | AID 924; note: nearly all actives have a fitted effect of over 55% in size
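H1299-p53 A138V cells (temperature-sensitive p53) exposed 24 h to up to 46 uM compound at 32C, where p53 is wild-type in conformation. Viability read as ATP luminescence and normalised to DMSO and 100 uM tamoxifen. AC50 fitted with the Hill equation.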
IkB signaling: inhibitors of IkB signaling in ABC-DLBCL cells | Potency, µM (titrated, usually from 57.1 µM) | ABC-DLBCL IkBa-CBG/CBR dual luciferase ratio, 4 h; response scale: scaled: untreated 0%, proteasome inhibitor 100% | 110,000 tested, 0.04% active; active = well fitted curve in the direction sought with a large enough effect in the signal ratio, not every such curve was filed as active; inconclusive = small, poorly fitted or top-dose-only effect, or a change in a side signal; the % refers to the signal ratio;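 note: the direction sought is a rising ratio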
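In this assay, an IκBα–CBG68 fusion accumulates when IKK-driven degradation is blocked; native CBR normalizes for cell number. OCI-Ly3 cells were treated 4 h with compound and doxycycline, then green and red light read after Chroma-Glo addition.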
A number is an active result; [ ] = dose if it differs, or a comment. Only some compounds are listed: those with a hit (about 2.5% of all), similar ones and a draw of the others. Unless noted, calls come from the whole dose curve; as a rule, active = well fitted curve in the direction sought with a large enough effect; inconclusive = small, poorly fitted or top-dose-only effect, or another doubt; inactive = no such curve, though single readings can be large; an effect the other way counts as inactive or inconclusive.

`CCN(CC)CC(=O)c1c[nH]c2ccccc12` gave Caspase-7 inhib inactive, FLuc inh inactive, Casp1 inh inactive, p53ts 39C kill inactive, p53ts 32C tox inactive and IkB signaling inconclusive.
`Cc1cccc(NC(=O)c2ccccc2C(=O)O)c1` gave Caspase-7 inhib inactive, FLuc inh inactive, Casp1 inh inactive, p53ts 39C kill inactive, p53ts 32C tox inactive and IkB signaling inactive.
For CCn1nnc2cc(C(=O)Nc3cccc(C(F)(F)F)c3)ccc21 the results were p53ts 39C kill inactive, p53ts 32C tox inactive and IkB signaling inactive.
Screening CCCCN(CCCNC(=O)c1cc(Nc2ccc(OC)c(OC)c2)nc2ccccc12)Cc1ccccc1 returned p53ts 39C kill 13µM, p53ts 32C tox inactive and IkB signaling inconclusive.
COc1nc(-c2ccc(C)cc2)ccc1-c1noc(-c2ccco2)n1 was read as Caspase-7 inhib inactive, FLuc inh inactive, Casp1 inh inconclusive, p53ts 39C kill inactive, p53ts 32C tox inactive and IkB signaling inactive.
Screening Cc1nc2sc(-c3ccccc3)cc2c(=O)n1-n1cccc1 returned Caspase-7 inhib inactive, FLuc inh 20µM, Casp1 inh inactive, p53ts 39C kill inconclusive, p53ts 32C tox inactive and IkB signaling inactive.
O=C(c1cccs1)N1CCC(c2ccccc2)C1 (configuration not stated) was read as Caspase-7 inhib inactive, FLuc inh 13µM, Casp1 inh inactive, p53ts 39C kill inactive, p53ts 32C tox inactive and IkB signaling inconclusive.
Screening Cc1cc(OCC(=O)NCCCN2CCOCC2)cc(C)c1Cl returned Caspase-7 inhib inactive, FLuc inh inactive, Casp1 inh inactive, p53ts 39C kill inactive, p53ts 32C tox inactive and IkB signaling inactive.
`CC(C)(C)c1ccc(-c2nc(SCCOc3ccc(Cl)cc3)n3[nH]c(=O)cc3n2)cc1` gave p53ts 39C kill inconclusive, p53ts 32C tox inconclusive and IkB signaling inactive.
For Nc1c(-c2ccc(Cl)cc2)nnn1-c1ccccc1 the results were Caspase-7 inhib inactive, FLuc inh 10µM, Casp1 inh inactive, p53ts 39C kill inconclusive, p53ts 32C tox inconclusive and IkB signaling inconclusive.
For COCc1nnc(NC(=O)c2cccs2)s1 the results were Caspase-7 inhib inactive, FLuc inh inactive, Casp1 inh inactive, p53ts 39C kill inactive, p53ts 32C tox inactive and IkB signaling inactive.
`Cc1ccc2nc3c(c(Nc4ccc(C)c(C)c4)c2c1)CCC3` gave p53ts 39C kill 10µM, p53ts 32C tox inconclusive and IkB signaling inconclusive.
`O=C(Nc1cccc(Cl)c1)c1ccc(Cn2cc(Cl)cn2)cc1` gave p53ts 39C kill inactive.
COc1ccc(-c2cc3nc4n(c(=O)c3s2)CCOC4)cc1 was read as FLuc inh 2µM.
Screening Cc1ccccc1S(=O)(=O)Cc1ccc(C(=O)NCCc2ccccc2)o1 returned p53ts 39C kill inactive, p53ts 32C tox inactive and IkB signaling inactive.
`Cc1ncoc1C(=O)Nc1ccccc1C(N)=O` gave Caspase-7 inhib inactive, FLuc inh inactive, Casp1 inh inactive, p53ts 39C kill inactive, p53ts 32C tox inactive and IkB signaling inactive.
`COc1cccc(OC)c1OCCNC[C@@H]1COc2ccccc2O1` gave Caspase-7 inhib inactive, FLuc inh inactive, Casp1 inh inactive, p53ts 39C kill inactive, p53ts 32C tox inactive and IkB signaling inconclusive.
CCc1ccc(C(=O)COC(=O)CNC(=O)c2ccco2)cc1 was read as Caspase-7 inhib inactive, FLuc inh inactive, Casp1 inh inactive, p53ts 39C kill inactive, p53ts 32C tox inactive and IkB signaling inactive.
`COc1cccc(-c2nccc(N(C)Cc3ccco3)n2)c1` gave Caspase-7 inhib inactive, FLuc inh inactive[2.29 µM], Casp1 inh inactive, p53ts 39C kill 10µM, p53ts 32C tox 10µM and IkB signaling inactive[11.4 µM].
For O=C(COc1ccc2ccc(=O)oc2c1)Nc1ccc2c(c1)OCCO2 the results were Caspase-7 inhib inactive, FLuc inh 13µM, Casp1 inh inactive, p53ts 39C kill inactive, p53ts 32C tox inactive and IkB signaling inactive.
COc1ccccc1N1CCN(c2nc(-c3ccccc3)cc(C(F)(F)F)n2)CC1 was read as Caspase-7 inhib inactive, FLuc inh inactive, Casp1 inh inactive, p53ts 39C kill inactive, p53ts 32C tox inactive and IkB signaling inactive.
Screening CSc1n[nH]c(NCc2ccc(C)cc2)n1 returned p53ts 39C kill 14.1µM and p53ts 32C tox 11.2µM.
For COc1cccc(NC(=O)CSc2nnc(NC(=O)NC3CCCCC3)s2)c1 the results were p53ts 39C kill 12.6µM, p53ts 32C tox 11.2µM and IkB signaling inconclusive.
O=C(Nc1cccc(Cl)c1)N1CC2CCCN2c2ccccc21 (configuration not stated) was read as p53ts 39C kill 10µM, p53ts 32C tox inactive and IkB signaling inactive.
For COc1cc2c3cc1Oc1c(OC)c(OC)cc4c1[C@@H](Cc1ccc(O)c(c1)Oc1ccc(cc1)C[C@@H]3N(C)CC2)N(C)CC4 the results were Caspase-7 inhib inactive, FLuc inh inactive[11.4 µM], Casp1 inh inactive, p53ts 39C kill inactive, p53ts 32C tox inactive and IkB signaling inactive[11.4 µM].
Screening COc1ccc(C(=O)CC2(O)C(=O)N(Cc3ccccc3)c3ccc(Br)cc32)cc1 (configuration not stated) returned p53ts 39C kill 13µM, p53ts 32C tox inactive and IkB signaling inconclusive.
For COCCOCCOCCC(=O)NC1CC2CCC1(C)C2(C)C (configuration not stated) the results were FLuc inh inactive.
Screening COc1ccc(-n2nc3cc(C)c(NC(=O)c4cccnc4)cc3n2)cc1 returned Caspase-7 inhib inactive, FLuc inh 2.5µM, Casp1 inh inactive, p53ts 39C kill inactive, p53ts 32C tox inactive and IkB signaling inactive.
Screening O=C(Nc1ccc(N2CCOCC2)c(Cl)c1)C1CCCCC1 returned Caspase-7 inhib inactive, FLuc inh inactive, Casp1 inh inactive, p53ts 39C kill inactive, p53ts 32C tox inactive and IkB signaling inactive.
Screening Cc1nnc(NC(=O)c2sc3ccccc3c2Cl)s1 returned Caspase-7 inhib inactive, FLuc inh 2µM, Casp1 inh inactive, p53ts 39C kill 0.63µM, p53ts 32C tox 1.3µM and IkB signaling inconclusive.
For [O-]/[N+](=C\c1ccncc1)c1ccc(Br)cc1 the results were Caspase-7 inhib inactive, FLuc inh 7.9µM, Casp1 inh inactive, p53ts 39C kill inactive, p53ts 32C tox inactive and IkB signaling inactive.
